# Laboratory results from PubChem BioAssay (NCI).
# The panel holds about 83,000 compounds, 20% with a hit somewhere; the sample as a whole holds those more often.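 Percent growth is the endpoint: 0 to 100 indicates growth inhibition (40 means 60% inhibition), 0 means no net growth, and negative values indicate cell death.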 A number with no mark means an inactive call. Calls of active or inactive are those of the source. How the source made its calls: active means growth percent below 10; inactive means the rest.
# Tested on: HL-60(TB) leukemia
# Assay: NCI-60 one-dose screen, 48 h (100 = growth as untreated, 0 = no growth, -100 = all killed)
# Settings: 10 µM unless noted
row,SMILES,growth
1,COc1ccc(Cl)c(Nc2nc3ccccc3nc2NS(=O)(=O)c2cccc(NC(=O)C(C)(C)N)c2)c1,32.6%
2,O=C(NCCCCO)c1cncnc1Nc1ccc2c(ccn2Cc2cccc(F)c2)c1,100%
3,CCCn1c(=O)[nH]c(N)c([C@H]2c3ccccc3Oc3[nH]c(=O)n(CCC)c(=O)c32)c1=O,32.9%
4,Cc1c(/C=C/[N+](=O)[O-])ccc2c1[nH]c1ccccc12,67.3%
5,S=C1SCN(Cc2cccs2)CN1Cc1cccs1,91%
6,COc1cccc(/C=C/c2c(C(=O)O)cccc2[N+](=O)[O-])c1OC,97.4%
7,COC(=O)/C(CCC=C(C)C)=C1\[C@@H](OC(C)=O)C[C@@]2(C)[C@H]1C[C@@H](O)[C@H]1[C@@]3(C)CC[C@H](NCc4ccccc4)[C@@H](C)[C@@H]3CC[C@@]12C,43%
8,O=C1/C(=C/c2ccc(Cl)c(Cl)c2)CN(C(=O)CCN2CCC(=NO)CC2)C/C1=C\c1ccc(Cl)c(Cl)c1,-16% (active)
9,O=[N+]([O-])c1ccc(-c2ncc(-c3ccc(O)cc3O)[nH]2)cc1,145%
10,NS(=O)(=O)c1ccc(-n2nc(C(=O)N/N=C\c3ccc(F)cc3)cc2-c2ccc(Br)cc2)cc1,71%
11,Cn1c2ccc(Br)cc2c2c3c(c4c5ccccc5[nH]c4c21)C(=O)N(O)C3=O,-58.6% (active)
12,CCN(CC)CCOc1cccc2c1C(=O)c1ccccc1C2=O,93.3%
13,Cc1ccc(/C(=N\N=C(N)N)c2ccccc2)cc1,-41.6% (active)
14,O=C(O)CSCc1nnc2n(Cc3ccccc3)c(=O)c3c4c(sc3n12)CCCC4,94.9%
15,CCOc1ccc(Br)cc1/C=N\N=C\c1cc(Br)ccc1OCC,73.2%
16,O=C(CCN1CCCC1)Nc1ccc2c(Nc3ccc(Br)cc3)c3ccccc3nc2c1,-54.6% (active)
17,O=C(CCCCCNC(=O)c1cc(=O)c(O)co1)Nc1ccccc1,106%
18,CCN1/C(=C/C=C/c2n(-c3ccccc3)c3ccc(-c4nc5ccccc5s4)cc3[n+]2CC)N(c2ccccc2)c2ccc(-c3nc4ccccc4s3)cc21,6.43% (active)
19,N#Cc1cccc(C2C3=C(COC3=O)N(CCO)c3cc4c(cc32)OCO4)c1 (stereo not given),-32.1% (active)
20,CC(=O)c1c(C)nc2ccccc2c1/C=C/c1cccc(C)c1,28.2%

row,SMILES,growth
1,c1ccc(-c2n(Cc3ccc4ccccc4n3)cc[n+]2Cc2ccc3ccccc3n2)cc1,-33.1% (active)
2,CSc1nc2c(c(=O)n1C)C(c1ccccc1)C1=C(N2)/C(=C/c2ccccc2)CCC1 (stereo not given),12.8%
3,O=C(Nc1cccc([N+](=O)[O-])c1)NN1CCCCCC1,112%
4,CC12CCC3C(CCC4CC(O)CCC43C)C1C/C(=C/O)C(=O)O2 (stereo not given),107%
5,Cc1cc(C)c2c(c1)N1OC(C2)C[C@H]1/C=C/c1ccccc1 (stereo not given in full),82.2%
6,Brc1ccc(-c2nnc3c4[nH]ccc4ncn23)cc1,100%
7,Nc1cc2c3c(cccc3c1)C(=O)N(CCN1CCCC1)C2=O,1.24% (active)
8,[O-]/[N+](=C\c1ccccc1)CC1(O)CCCCC1,98.5%
9,Cc1c(CN2CCN(C(=O)[C@H](C)O)CC2)sc2c(N3CCOCC3)nc(-c3cnc(N)nc3)nc12,-7.28% (active)
10,CCN(CC)CCNc1c(C)cc(CO)c(Cl)c1C,107%
11,COc1cc2c(cc1-c1c(C)noc1C)ncc1nc(C3CCCCC3)n([C@@H](C)COC(F)F)c12,17.4%
12,COc1cc(-c2nc3sc(C)cn3c2/C=C2\C(=O)Nc3ccccc32)c(Br)c(OC)c1OC,-7.35% (active)
13,CCCCCCC12CCC(=O)N1CCc1cncn12 (stereo not given),85.4%
14,CC(N)C(Cc1ccccc1)c1ccc(Cl)cc1 (stereo not given),66.5%
15,COc1ccc(-c2cc(-c3ccc(OC)cc3)nc(NCCCNc3ccnc4cc(Cl)ccc34)n2)cc1,-37.7% (active)
16,COc1ccc2cc(-c3ccc(-c4ccc(C(=N)N)cc4)s3)ccc2c1,100%
17,COc1ccc(-c2nc3sc(-c4ccc(Cl)cc4)cn3n2)cc1,105%
18,Cc1ccc(O)c(NC(=O)c2cccc(Nc3ccnc(C(F)(F)F)c3)c2)c1,-11.8% (active)
19,COc1cc(-c2nc3c(ncc4ccc(=O)n(-c5ccccc5)c43)s2)cc(OC)c1OC,94.1%
20,Cc1cc2nc(CC(=O)c3ccccc3)c(=O)[nH]c2cc1C,103%
